# Laboratory results from PubChem BioAssay (NCI).
# The panel holds about 83,000 compounds, 20% with a hit somewhere; the sample as a whole holds those more often.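 How to read the values: 0–100, growth inhibition (40 = 60% inhibited); 0, no net growth; -100 to 0, cell death (-40 = 40% of starting cells died; -100 = all dead).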 Unmarked numbers belong to inactive results. Active and inactive are the calls of the source. Rule for the calls: active = growth percent below 10; inactive = the rest.
# Tested on: HL-60(TB) leukemia
# Assay: NCI-60 one-dose screen, 48 h (100 = growth as untreated, 0 = no growth, -100 = all killed)
# Conditions: 10 µM unless noted
row,SMILES,growth
1,CN(C)c1ccc(/C=C(\C#N)c2nc3ccccc3n2C)cc1,1.21% (active)
2,CC(C)(C)c1ccc(CCO)cc1,86.6%
3,C#CCn1cnc2cnc(Nc3cccc(NC(=O)CCl)c3)nc21,-7.95% [6.25 µM] (active)
4,Cc1ccc(C2CC(c3cccc(Nc4ccncc4)c3)=NN2c2ccccc2)cc1 (stereo not given),-56.6% (active)
5,O=C(NS(=O)(=O)c1ccccc1)n1cc(-c2ccncc2)c(-c2ccc(Cl)c(O)c2)n1,94%
6,CCOc1ccc(I)cc1,128%
7,CSc1nc2sc3cc(Cl)c(Cl)cc3n2c(=N)c1C#N,110%
8,COc1cc2cc(Oc3ccc(NC(=O)Nc4cccc(C(F)(F)F)c4)cc3)c(C)nc2cc1OCCN1CCCCC1,-51.9% (active)
9,COc1ccc(CNC(=O)C(O)C(Cc2ccccc2)NC(=O)c2[nH]c3ccccc3c(=O)c2C)cc1OC (stereo not given),97.3%
10,O=S(=O)(NCCCNc1nccc(-c2c(-c3cccc(O)c3)nc3occn23)n1)c1ccc(Cl)cc1,56.1%
11,NC(N)=NS(=O)(=O)c1ccc(NC2=C(I)C(=O)c3ncccc3C2=O)cc1,99.2%
12,O=C(c1ccc(F)cc1)C1CCN(CCn2c(=O)[nH]c3ccccc3c2=O)CC1,97.3%
13,Oc1ccccc1-c1nnco1,96%
14,COc1cc(C(N)=O)cc(OC)c1OC,96.6%
15,COc1cccc(-c2nc3sccn3c2-c2cccc(S(C)(=O)=O)c2)c1,98.3%
16,O=C1/C(=C/c2cccc3cnccc23)Cc2cc(F)ccc21,105%
17,CCCCCCCCCCCCCCCCCC1=NCCN1C(=O)OCCO,35.5%
18,Cc1ccc(OCCn2c(C)nn(-c3ccc(Cl)cc3)c2=O)cc1,114%
19,O=c1oc2ccc(F)cc2c(=O)n1-c1ccc(F)cc1F,16.7%
20,C=C(C)COc1ccc(C(C)(C)C)cc1,104%

row,SMILES,growth
1,CC(=O)/C(=C\c1ccc(Cl)cc1)c1ccccc1,-16.2% (active)
2,Brc1ccc(-c2[nH]ncc2-c2c[nH]c3ccccc23)cc1,80.7%
3,S=C1CCCC(=S)N1,101%
4,Cc1cc2c(C(=O)NCC#N)cccc2n1-c1nc2c(c(NCc3ccccc3)n1)CCCC2,-23.5% (active)
5,Cn1ncc2c(=O)nc3c(-c4ccccc4)n[nH]n3c21,107%
6,CN(C)c1nc(-c2cccs2)n2nc(-c3ccco3)cc2n1,95.3%
7,Cc1nc(-c2ccccc2)cc2c(O)c(C(=O)N/N=C/c3ccc(N(C)C)cc3)[nH]c(=O)c12,116%
8,Cc1cc(C(=O)Nc2ncc(Cc3cccc(C(F)(F)F)c3)s2)c2ccccc2n1,-33.8% (active)
9,CC[N+]1(CC)CC[N+]2(CCCC(C)CC2)CC1 (stereo not given),101%
10,COc1cc(-c2nc3sc(C)cn3c2/C=C2\C(=O)Nc3ccccc32)c(Br)c(OC)c1OC,-7.35% (active)
11,O=C1N/C(=C\c2ccccc2)c2ncccc21,117%
12,CC(C)c1ccc2occ(C=C3C(=O)NC(=O)NC3=O)c(=O)c2c1,74.8%
13,Cc1ccc(S(=O)(=O)N(CCC(=O)O)c2ccccc2)cc1,92.1%
14,CCOc1cc(-c2ccc[nH]2)[nH]c1/C=C1\N=C(C)C(C(=O)OC)=C1C,-42.7% (active)
15,Clc1ccc(/C=N\N=C\c2ccc(Cl)c(Cl)c2)cc1Cl,135%
16,CC1(C)CC(=O)C2=C(C1)Oc1nc(N)c(C#N)c(N)c1C2c1ccc(F)cc1 (stereo not given),107%
17,C=CC[n+]1c(/C=C2\Sc3ccccc3N2C)sc(-c2ccccc2)c1-c1ccccc1,-25.5% (active)
18,NS(=O)(=O)c1ccc(CCN=C=S)cc1,-2.31% (active)
19,N#Cc1c(N)nc2c(c1N)C(c1ccc(Cl)cc1)C1=C(CCCC1=O)N2c1sc2c(c1C#N)CCCC2 (stereo not given),89.2%
20,Cn1c2c(c3ccccc31)CCN1C[C@@H]3CCCC[C@H]3C[C@@H]21,2.52% (active)
